# MCF10A rereplic = DNA re-replication induction in MCF 10a cells; MCF 10A DNA re-replication, Hoechst nuclear intensity, 48 h; Potency, µM (titrated, usually from 46.1 µM), for inactives: at the top dose activity, positive = re-replication, actives largely listed as activators; AID 624296; actives 2.9% (n = 350,000); further: potency means the concentration at half of the fitted maximal effect; % of control where 0% means no effect; nearly all actives have a fitted effect of over 50% in size
# Giardia killer = kills Giardia lamblia. Giardia lamblia trophozoite viability. AID 540267. activity change, % at 7.66 µM, hits read low. actives 0.15% (n = 340,000); in the data active means activity change below about -80%; inconclusive means between about -30% and that limit;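 further: parasites exposed to compound for two days anaerobically before the ATP read; on the % scale 0 is the no-effect control and ±100 the full control effect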
#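 Giardia lamblia trophozoites (100 cells/well) were incubated with compounds for 48 h at 37 deg C under anaerobic conditions. Viability was read as ATP content by one-step luminescence after 15-30 min at room temperature.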
# SW480 rereplic = DNA re-replication induction in SW480 cells; SW480 DNA re-replication, Hoechst DNA content imaging, 48 h; Potency, µM (highest dose often 46.1 µM), without a hit: at the top dose re-replication activation, most hits filed as activators; actives 1.8% (n = 340,000); further: potency means the concentration at half of the fitted maximal effect; % of control where 0% means no effect; nearly all actives have a fitted effect of over 55% in size
#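 Treated cells incubate 48 hr (37 C, 5% CO2), are stained 40 min with Hoechst, and nuclear fluorescence is enumerated; a rise in nuclei with high DNA signal marks re-replication.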
# uPA generation = cell surface uPA generation inhibition; cell surface uPA generation assay, qHTS; Potency, µM (highest dose often 38.3 µM), inactives show at the top dose activity change, negative = inhibition, most hits filed as inhibitors; actives 0.31% (n = 330,000); active means well fitted inhibition curve with a large enough effect; inconclusive means small, poorly fitted or top-dose-only effect; inactive means no such curve, though single readings can be large or run the other way; tested in mouse RAW 264.7 cells; further: potency means the concentration at half of the fitted maximal effect; on the % scale 0 is the no-effect control and ±100 the full control effect; nearly all actives have a fitted effect of over 55% in size
# * marks the source's active call; other numbers are inactive results; ? = inconclusive; nt = no result shown; [ ] = dose if it differs, or a comment. This is a sample that favours compounds with a hit; in the whole collection about 4.3% have one here. Unless noted, the call rests on the fitted dose curve; in most records, active means well fitted activation curve with a large enough effect; inconclusive means small, poorly fitted or top-dose-only effect; inactive means no such curve, though single readings can be large or run the other way.
SMILES,MCF10A rereplic,Giardia killer,SW480 rereplic,uPA generation
Cc1cccc(/C=N/NC(=O)c2ccccc2OCc2cccc(Br)c2)n1,18.4µM*,-4.0,18.8%,-5.0%
O=C(O)CCC(=O)N1CCN(c2nc(-c3ccccc3)c3cc(Br)ccc3n2)CC1,23.1µM*,-14.3,?,-3.5%
Cc1nn(-c2ccc(N3CCOCC3)nn2)c(C)c1CCC(=O)Nc1ccc(F)cc1,3.0%,2.3,0.6%,-13.0%
COCc1nnc(NC(=O)CCS(=O)(=O)c2ccccc2)s1,?,12.9,14.6µM*,-2.8%
CC1CN(S(=O)(=O)c2ccc(C(=O)NCCCn3ccnc3)cc2)CC(C)O1 (centres undefined),3.66µM*,1.4,5.8µM*,6.7%
CN(C)CCN1C(=O)c2cccc3cc([N+](=O)[O-])cc(c23)C1=O,?,-20.5,1.46µM*,-10.0%
CCC(CN(C)C)Oc1cc(NCc2ccccc2)c2ncn(C(C)C)c2c1 (centres undefined),?,-5.0,18.4µM*,?
Cc1ccc(S(=O)(=O)NCCC(=O)NCC(c2ccc(F)cc2)N2CCOCC2)cc1 (centres undefined),-3.7%,-26.5,-11.2%,3.6%
COc1cc(/C=C2/SC(=O)NC2=O)ccc1Oc1ccc([N+](=O)[O-])cc1[N+](=O)[O-],?,?,13µM*,-9.5%
COc1ccc(CN(Cc2ccccc2)C(=O)c2cccc(C#N)c2)cc1COc1ccc(NC(C)=O)cc1,nt,-22.6,nt,nt
CC1CCN(c2oc(-c3cccc4ccccc34)nc2C#N)CC1,10.3µM*,5.2,2.9%,3.4%
COc1ccc(NC(=O)c2cnc(SC)nc2)cc1,?,-16.6,?,?
COc1ccc2c(C)nc(Nc3nc(C)cc(C)n3)nc2c1,23.9%,-16.4,5.17µM*,nt
CS(=O)(=O)c1ccc2nc(NC(=O)CCS(=O)(=O)c3ccccc3)sc2c1,3.26µM*,-13.5,3.66µM*,-14.6%
O=C(NNC(=O)c1cc(-c2ccc(Cl)c(Cl)c2)nc2ccccc12)Nc1ccccc1,20.6µM*,17.2,?,-6.3%
CCN(CC)C(=O)c1ccc(NS(=O)(=O)c2ccc3[nH]c(=O)[nH]c3c2)cc1,-3.3%,-4.8,-0.4%,5.1%
CCOc1cccc(/C=N/Nc2ccc(S(=O)(=O)N(CC)CC)cn2)c1O,5.17µM*,8.9,?,-9.1%
COc1cccc(NC(=O)CN2CCN(C(=O)c3ccco3)CC2)c1,9.1%,-11.4,1.4%,-8.2%
CSCCC(NC(=O)c1ccccc1Br)C(=O)N1CCN(C/C=C/c2ccccc2)CC1 (centres undefined),-2.9%,16.3,?,?
CCCCCn1c(=NC(=O)c2ccco2)c(C(=O)OCC)cc2c(=O)n3ccccc3nc21,?,-19.3,?,-8.1%
CCOCCCNC(=O)CN1CCN(Cc2ccc(Cl)cc2)C1=O,-19.5%,6.7,-0.7%,5.1%
CN1/C(=C/C2CC(=O)N(c3cccc4ccccc34)C2=O)C(C)(C)c2ccccc21 (centres undefined),?,8.3,18.4µM*,nt
CN(c1ccccc1)S(=O)(=O)c1ccc(Cl)c(C(=O)NCc2ccccc2CN2CCCC2)c1,15.5%,23.0,18.7%,-17.7%
CC(=O)c1cccc(CN2CCCC(C(=O)Nc3ccc(-c4ccco4)cc3)C2)c1 (centres undefined),?,-16.6,8.2µM*,4.0%
O=C(NCc1ccc(F)cc1)C(=O)Nc1nc(C23CC4CC(CC(C4)C2)C3)cs1,18.4µM*,5.3,?,-1.6%
SMILES,MCF10A rereplic,Giardia killer,SW480 rereplic,uPA generation
O=C(Cn1cc(/C=C\[N+](=O)[O-])c2ccccc21)Nc1ccccc1,8.2µM*,-14.1,?,-16.2%
O=C(c1[nH]ncc1-c1ccccc1)C1CO1 (centres undefined),?,0.2,?,-3.3%
CCn1c(Cl)c(C=O)s/c1=N\S(=O)(=O)c1ccccc1,1.16µM*,14.1,14.6µM*,20.2%
COc1cc(C2C(C#N)=C(N)OC3=C2C(=O)CCC3)cc2c1OCO2 (centres undefined),0.4%,-1.9,-3.1%,-2.6%
OCC1CCCCN1C(=S)Nc1ccc(Cl)cc1Cl (centres undefined),0.82µM*,-16.7,?,9.0%
N#Cc1ccccc1Cn1cc(/C=C/[N+](=O)[O-])c2ccccc21,4.11µM*,-2.3,?,-16.0%
CCc1ccc(S(=O)(=O)Nc2ccc(-c3nc4cccnc4s3)cc2)s1,?,4.4,18.8%,-0.3%
COCCCNC(=S)N1CCCN(c2nc3c(C)c(C)ccc3cc2C#N)CC1,-3.8%,5.0,6.5%,1.0%
O=C(CNCc1ccccc1)Nc1ccc(F)cc1,2.1%,1.6,4.0%,-6.4%
Cc1nn(CC(=O)Nc2ccc3c(c2)nc(CCN2CCCCC2)n3C)c(=O)c2ccccc12,16.4µM*,1.9,?,nt
CCOC(=O)C1CCCN(CC(=O)Nc2nccs2)C1 (centres undefined),0.1%,11.5,0.8%,-0.5%
CCN(CC(=O)Nc1cc(Cl)ccc1C)C(=O)CSCc1c(C)noc1C,8.7%,-14.2,6.51µM*,0.3%
CCN(C(=O)CSc1nc2cc(C(=O)O)ccc2c(=O)n1-c1ccccc1F)C1CCS(=O)(=O)C1 (centres undefined),-1.3%,16.7,0.2%,6.3%
CC1CN(CC(O)COc2ccc(C(C)C)cc2)CC(C)O1 (centres undefined),19.4%,-6.3,-6.8%,4.0%
N#C/C(=C\C=C\c1ccccc1[N+](=O)[O-])C(=O)NCc1ccccc1,3.66µM*,-7.2,20.6µM*,-5.2%
CC(C)(C)C(=O)CSc1nc2c(c(-c3cccs3)c1C#N)CCC2,4.11µM*,-0.8,?,-1.3%
COc1ccccc1C1NC=C([N+](=O)[O-])C=C1[N+](=O)[O-] (centres undefined),-7.5%,?,-35.9%,-8.8%
CNC(=S)N1N=C(c2ccc(Br)cc2)CC1c1ccc(Br)cc1 (centres undefined),254.9%[0.0737 µM],-5.0,?,1.7%
O=C(Cc1ccccc1)NNC(=O)Nc1cccc(Cl)c1,-1.2%,-3.4,14.0%,4.6%
COc1ccccc1/C=C/c1nc(S(=O)(=O)c2ccccc2)c(N2CCC(C(N)=O)CC2)o1,?,-2.4,18.4µM*,2.5%
O=CNC1(c2ccccc2)CCCCC1,3.3%,22.8,-3.4%,5.4%
N#CC1=C(SCC(=O)c2ccccc2)NC2=C(C(=O)CCC2)C1c1ccco1 (centres undefined),8.91µM*,2.2,14.6µM*,-8.5%
C=C(C(=O)c1ccccc1)C(NC(C)(C)C)c1ccccc1 (centres undefined),1.84µM*,-10.5,2.91µM*,-8.9%
N#CC1=C(N)Oc2c(ccc3cccnc23)C1c1ccccc1 (centres undefined),14.6µM*,5.9,5.17µM*,1.26µM*
COc1ccc(CCN(C(=O)c2snc(C(N)=O)c2N)C(C)C(=O)NC2CCCCC2)cc1OC (centres undefined),-14.6%,1.1,10.4%,-8.3%
C=CCSc1cc(C)nc2c(-c3ccc(Cl)cc3)c(C)nn12,20.6µM*,-16.5,?,nt
O=C(NNC(=O)c1ccccc1O)c1ccc(S(=O)(=O)Nc2ccccc2)cc1,-0.2%,8.4,11.2µM*,-3.2%
Cc1ccc2nc(-c3ccc(NC(=O)CCS(=O)(=O)c4ccccc4)cc3)sc2c1,23.8%,-26.8,?,?
CC1CCc2nc3ccccc3c(C(=O)OCC(=O)NC3CCS(=O)(=O)C3)c2C1 (centres undefined),-1.8%,-19.1,1.0%,-3.0%

# Screening results (PubChem)
